Out of some 5,500 compounds screened, about 2,000 (36%) were called active. Not shown: some 18% with an inconclusive outcome. No stated cut-off is given here; in the data, active means normalized growth mostly below about 0.91 (no sharp cut-off); inconclusive means no clear call, values can overlap the other calls; inactive means mostly above about 0.92. This is one part of the list.
Experiment: chemical genetic growth profiling, strain panel (AID 1159580);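 further: tested at 20 µM; growth read once vehicle control cultures reached saturation at 30 °C; 1 = growth at the plate median or of vehicle wells; lower values mean less growth of the strain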
Details: growth OD

Measured: normalized growth

CC(=O)Oc1cc(OC(C)=O)c2c(c1)O[C@H](c1ccc(OC(C)=O)c(OC(C)=O)c1)[C@@H](OC(C)=O)C2
inactive: S. cerevisiae deletion strains, locus YJR066W, strain TOR1, hits give low values 0.934 | S. cerevisiae deletion strains, locus YJR075W, strain HOC1, hits give low values 1.01 | S. cerevisiae deletion strains, locus YKL009W, strain mrt4, hits give low values 1.04 | S. cerevisiae deletion strains, locus YKL068W, hits give low values 0.987 | S. cerevisiae deletion strains, locus YKL085W, strain MDH1 (second series), hits give low values 0.983 | S. cerevisiae deletion strains, locus YKL085W, strain MDH1, hits give low values 0.983 | S. cerevisiae deletion strains, locus YKL160W, strain elf1, hits give low values 1 | S. cerevisiae deletion strains, locus YKL190W, strain CNB1, hits give low values 0.997 | S. cerevisiae deletion strains, locus YKR001C, strain vps1, hits give low values 0.97 | S. cerevisiae deletion strains, locus YKR026C, strain gcn3, hits give low values 0.972 | S. cerevisiae deletion strains, locus YKR091W, strain srl3, hits give low values 1 | S. cerevisiae deletion strains, locus YLL001W, strain dnm1, hits give low values 0.992 | S. cerevisiae deletion strains, locus YLL026W, hits give low values 0.995 | S. cerevisiae deletion strains, locus YLL041C, strain sdh2, hits give low values 0.997 | S. cerevisiae deletion strains, locus YLR027C, strain aat2, hits give low values 1.02 | S. cerevisiae deletion strains, locus YLR039C, strain RIC1, hits give low values 1.04 | S. cerevisiae deletion strains, locus YLR058C, strain SHM2, hits give low values 1 | S. cerevisiae deletion strains, locus YLR102C, strain apc9, hits give low values 0.986 | S. cerevisiae deletion strains, locus YLR113W, strain HOG1, hits give low values 0.966 | S. cerevisiae deletion strains, locus YLR221C, strain rsa3, hits give low values 1.01 | S. cerevisiae deletion strains, locus YLR258W, strain gsy2, hits give low values 1 | S. cerevisiae deletion strains, locus YLR262C, strain YPT6 (second series), hits give low values 0.998 | S. cerevisiae deletion strains, locus YLR262C, strain YPT6, hits give low values 1.09 | S. cerevisiae deletion strains, locus YLR268W, strain sec22, hits give low values 0.958 | S. cerevisiae deletion strains, locus YLR320W, strain mms22, hits give low values 0.977 | S. cerevisiae deletion strains, locus YLR330W, strain CHS5, hits give low values 0.995 | S. cerevisiae deletion strains, locus YLR342W, strain FKS1 (second series), hits give low values 0.979 | S. cerevisiae deletion strains, locus YLR342W, strain FKS1, hits give low values 0.994 | S. cerevisiae deletion strains, locus YLR357W, strain rsc2, hits give low values 0.992 | S. cerevisiae deletion strains, locus YLR370C, strain arc18, hits give low values 1.01 | S. cerevisiae deletion strains, locus YLR371W, strain rom2, hits give low values 0.959 | S. cerevisiae deletion strains, locus YLR384C, strain iki3, hits give low values 1 | S. cerevisiae deletion strains, locus YLR418C, strain cdc73, hits give low values 1.03 | S. cerevisiae deletion strains, locus YML016C, strain PPZ1, hits give low values 0.978 | S. cerevisiae deletion strains, locus YML032C, strain rad52, hits give low values 1.01 | S. cerevisiae deletion strains, locus YML120C, strain ndi1, hits give low values 1.01 | S. cerevisiae deletion strains, locus YML124C, strain tub3, hits give low values 0.981 | S. cerevisiae deletion strains, locus YMR058W, strain fet3, hits give low values 1 | S. cerevisiae deletion strains, locus YMR078C, strain ctf18, hits give low values 0.964 | S. cerevisiae deletion strains, locus YMR125W, strain sto1, hits give low values 0.996 | S. cerevisiae deletion strains, locus YMR129W, hits give low values 1 | S. cerevisiae deletion strains, locus YMR205C, strain PFK2, hits give low values 0.972 | S. cerevisiae deletion strains, locus YMR223W, strain ubp8, hits give low values 1 | S. cerevisiae deletion strains, locus YMR231W, strain pep5, hits give low values 1 | S. cerevisiae deletion strains, locus YMR307W, strain GAS1, hits give low values 1.1 | S. cerevisiae deletion strains, locus YNL067W, strain RPL9B, hits give low values 1 | S. cerevisiae deletion strains, locus YNL071W, strain lat1, hits give low values 1.01 | S. cerevisiae deletion strains, locus YNL153C, strain GIM3, hits give low values 1 | S. cerevisiae deletion strains, locus YNL183C, strain NPR1, hits give low values 0.904 | S. cerevisiae deletion strains, locus YNL209W, strain ssb2, hits give low values 1 | S. cerevisiae deletion strains, locus YNL233W, strain BNI4, hits give low values 0.983 | S. cerevisiae deletion strains, locus YNL248C, strain rpa49, hits give low values 1.01 | S. cerevisiae deletion strains, locus YNL250W, strain rad50, hits give low values 0.977 | S. cerevisiae deletion strains, locus YNL271C, strain bni1, hits give low values 0.975 | S. cerevisiae deletion strains, locus YNL298W, strain CLA4, hits give low values 0.979 | S. cerevisiae deletion strains, locus YNL307C, strain MCK1, hits give low values 0.98 | S. cerevisiae deletion strains, locus YNL322C, strain KRE1 (second series), hits give low values 0.997 | S. cerevisiae deletion strains, locus YNL322C, strain KRE1, hits give low values 0.998 | S. cerevisiae deletion strains, locus YNR049C, strain mso1, hits give low values 0.995 | S. cerevisiae deletion strains, locus YNR052C, strain pop2, hits give low values 0.981 | S. cerevisiae deletion strains, locus YOL012C, strain htz1 0.674 | S. cerevisiae deletion strains, locus YOL147C, strain pex11, hits give low values 1 | S. cerevisiae deletion strains, locus YOR001W, strain rrp6, hits give low values 0.997 | S. cerevisiae deletion strains, locus YOR061W, strain CKA2, hits give low values 0.977 | S. cerevisiae deletion strains, locus YOR069W, strain VPS5, hits give low values 0.989 | S. cerevisiae deletion strains, locus YOR070C, strain gyp1, hits give low values 1 | S. cerevisiae deletion strains, locus YOR080W, strain dia2, hits give low values 0.998 | S. cerevisiae deletion strains, locus YOR083W, strain WHI5, hits give low values 1.01 | S. cerevisiae deletion strains, locus YOR106W, strain vam3, hits give low values 1 | S. cerevisiae deletion strains, locus YOR136W, strain idh2, hits give low values 0.965 | S. cerevisiae deletion strains, locus YOR144C, strain elg1, hits give low values 0.982 | S. cerevisiae deletion strains, locus YOR184W, strain ser1, hits give low values 0.986 | S. cerevisiae deletion strains, locus YOR231W, strain MKK1, hits give low values 0.974 | S. cerevisiae deletion strains, locus YOR265W, strain rbl2, hits give low values 1 | S. cerevisiae deletion strains, locus YOR270C, strain vph1, hits give low values 0.988 | S. cerevisiae deletion strains, locus YOR290C, strain snf2, hits give low values 0.961 | S. cerevisiae deletion strains, locus YOR316C, strain cot1, hits give low values 0.986 | S. cerevisiae deletion strains, locus YPL051W, strain arl3, hits give low values 1.01 | S. cerevisiae deletion strains, locus YPL055C, strain LGE1, hits give low values 0.999 | S. cerevisiae deletion strains, locus YPL078C, strain atp4, hits give low values 1.02 | S. cerevisiae deletion strains, locus YPL106C, strain sse1, hits give low values 0.996 | S. cerevisiae deletion strains, locus YPL240C, strain hsp82, hits give low values 0.992 | S. cerevisiae deletion strains, locus YPL241C, strain CIN2, hits give low values 0.999 | S. cerevisiae deletion strains, locus YPL256C, strain CLN2, hits give low values 0.974 | S. cerevisiae deletion strains, locus YPR119W, strain clb2, hits give low values 0.979 | S. cerevisiae deletion strains, locus YPR141C, strain kar3, hits give low values 0.981 | S. cerevisiae deletion strains, locus YPR163C, strain tif3, hits give low values 0.994 | S. cerevisiae deletion strains, locus YPR167C, strain met16, hits give low values 0.978 | S. cerevisiae deletion strains, strain wtn01, hits give low values 0.951 | S. cerevisiae strains, strain wild type, hits give low values 0.993

Reference: PubChem BioAssay AID1159580 (chemical genetic matrix, 2015)
